About 13,000 (27%) of roughly 48,000 compounds showed an effect of 50% or more. The list shows a part of the results.

For the assay, the system named is Wolbachia pipientis. The experiment in a line: Anti-Wolbachia Cell-Based Screen. The format is functional. On the set-up: scale not given: in the data most compounds retested in dose-response had high values. The following applies: 5 µM.
As for `CCOC(=O)CCC(=O)N1CCC(Oc2ccc(C(F)(F)F)cn2)CC1`, the “Percent Effect” value is 3.938%.

Consider `CCN(CC(=O)N(C)C)C(=O)c1ccc(-c2nc(C)cs2)cc1`, for which the “Percent Effect” value was found to be 133.8%.

Consider `Cc1cnn(C2CCCN(C(=O)c3cc(-c4ccco4)[nH]n3)C2)c1` (stereo not given), for which the “Percent Effect” value is on record as 10.35%.

For the compound `CC1CCN(C(=O)c2ccn(COc3ccc(F)cc3)n2)CC1`, the “Percent Effect” value was found to be 3.69%.

For `CCN(Cc1nccn1C)C(=O)c1ccc(NCc2cnn(C)c2)nc1`, the “Percent Effect” value is -21.14%.

For the compound `Cc1cn(Cc2ccc(F)cc2)nc1N`, the “Percent Effect” value is 105.5%.

In the case of `CC(=O)c1ccc(NC(=O)N[C@H](C(=O)O)C(C)C)cc1`, the “Percent Effect” value came out at 99.56%.

As to `Cc1cccc(CN2C[C@@H]3COC[C@]3(COc3ccc(C#N)cn3)C2)n1`, the “Percent Effect” value is reported as -1.985%.

For `COCCN(Cc1ccoc1)C(=O)c1cccnc1SC`, the “Percent Effect” value is given as 9.468%.

For `O=C(c1cnn2cc(CCO)cnc12)N1CCOC(C(F)(F)F)C1` (stereo not given), the “Percent Effect” value is -0.009577%.

For the compound `Cc1ccccc1CCNC(=O)N1CCCC(c2nncn2C)C1` (stereo not given), the “Percent Effect” value was 7.468%.

For the compound `Cc1cc(NC(=O)NCc2ccccn2)n(C)n1`, the “Percent Effect” value came out at 11.39%.

On to `CC(C)(NS(C)(=O)=O)c1nc(-c2ccncc2)no1`, for which the “Percent Effect” value worked out at 92.68%.

Regarding `CCn1cc(-c2cc(C(F)F)n3nc(CCC(=O)O)nc3n2)cn1`, the “Percent Effect” value is on record as 98.47%.

As for `O=C(O)C(F)(F)F.OCCOCc1n[nH]c2c1CN(Cc1ccco1)C2`, the “Percent Effect” value is recorded as 3.715%.

With `Cc1ccccc1Oc1ncccc1CNC(=O)Cn1cccnc1=O`, the “Percent Effect” value is -3.943%.

With `CNCC[C@H]1CC(C)(C)Oc2ccc(OCC3CC3)cc21`, the “Percent Effect” value was determined as 114.8%.

Take `CCOC(=O)[C@@H]1CN2CCNC[C@@H]2[C@H]1c1ccccc1`: the “Percent Effect” value worked out at 110.8%.

For the compound `CC(=O)c1cccc(OCCCC(=O)N(C)Cc2ccccn2)c1`, the “Percent Effect” value amounted to 14.18%.

`C=C(C)COc1cccc(C(=O)N2CCC(O)(c3ccccc3)CC2)c1`: the “Percent Effect” value is -7.065%.

Consider `COCCC(=O)N1CCC2(CCN(Cc3ccc(C)cc3)CC2)C1.O=C(O)C(F)(F)F`, for which the “Percent Effect” value was -24.32%.

`COc1cc2c(cc1CN1CCCCC1CN1CCOCC1)CCC2` (stereo not given): the “Percent Effect” value is recorded as 26.24%.

In the case of `CCOC(=O)CNC(=O)N1CCOC(Cc2ccc(OC)cc2)C1` (stereo not given), the “Percent Effect” value is on record as -5.818%.

In the case of `O=C(CCC1CCCO1)NCCCO` (stereo not given), the “Percent Effect” value is -3.139%.

Regarding `CNC(=O)[C@@H]1[C@@H](OC(=O)Nc2ccccc2)C(=O)N(C)C12CCNCC2`, the “Percent Effect” value is 89.46%.

For `Cc1nc(Nc2ccc(Cl)cn2)sc1C(=O)NCCCN1CCCCC1`, the “Percent Effect” value worked out at -4.658%.

Regarding `CC(C)c1cnc(N2C[C@H](CO)C[C@H](CN3CCOCC3)C2)nc1`, the “Percent Effect” value is on record as -10.14%.

Regarding `Cc1noc(C)c1CN1CCCC(CN(C(=O)OC(C)(C)C)C(C)C)C1` (stereo not given), the “Percent Effect” value was found to be -2.017%.

On to `CN1CCN(CC2CC2)C(=O)c2cnc(N3CC[C@@H](O)C3)nc21`, for which the “Percent Effect” value is -2.603%.

For `CN1CC(=O)c2sc(NCCc3ccccc3)nc2C1`, the “Percent Effect” value is recorded as 91.14%.

(Values after ChEMBL document CHEMBL3988442, “University of Dundee, Small-Polar-MMV Screening Library” (2021).)
